# Reference: PubChem BioAssay (NCI)
# Compounds without any hit were thinned out: in the full panel of roughly 79,000, 15% have a hit. Unmarked numbers belong to inactive results. The source made the active and inactive calls. Rule as the data show it: active = growth inhibition above about 70%; inactive = the rest. Where a SMILES comes first, the peptide text is derived from it. [ ]: non-standard residue; d: D form. The star is where a group is joined. Nle = CCCC[CH](N)C(=O)O; Cbz = O=C(OCc1ccccc1)*; OBn = c1ccc(CO*)cc1
# Experiments:
# [1] = NCI Yeast Anticancer Drug Screen. Data for the rad50 strain (AID 155);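 also: 0% = growth of vehicle-only cultures of the same strain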; details: S. cerevisiae rad50 strain growth inhibition; at 50.0 µM; active compounds read high
# In short: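 Vehicle-treated cultures provide the reference for the growth inhibition reported for compound-exposed, repair-deficient yeast.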
# [2] = NCI Yeast Anticancer Drug Screen. Data for the mec2-1 strain (AID 157); details: S. cerevisiae mec2-1 strain, at 50.0 µM, active compounds read high
# In short: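 Using mec2-1 yeast: add compound, measure growth, express inhibition versus vehicle-treated cultures.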
# [3] = NCI Yeast Anticancer Drug Screen. Data for the sgs1 mgt1 strain (AID 161);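 also: 0% = growth of cultures given vehicle only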; details: S. cerevisiae sgs1 mgt1 strain, at 50.0 µM, active compounds read high
# In short: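 Compounds are added to genetically altered yeast, and growth is compared with cultures given vehicle alone to give percent inhibition.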
# [4] = NCI Yeast Anticancer Drug Screen. Data for the cln2 rad14 strain (AID 165);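 also: 0% = growth equal to vehicle treated cultures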; details: S. cerevisiae cln2 rad14 strain, at 50.0 µM, active compounds read high
# In short: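 Yeast strain cln2 rad14, bearing defects in cell cycle control and DNA repair, serves as the test system; values reflect growth inhibition compared with vehicle.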
# [5] = NCI Yeast Anticancer Drug Screen. Data for the bub3 strain (AID 167); details: S. cerevisiae bub3 mutant strain, at 50.0 µM, active compounds read high
# In short: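 Mutant yeast screening strain plus compound; vehicle-treated cultures serve as the 0% inhibition reference.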
# [6] = NCI Yeast Anticancer Drug Screen. Data for the mlh1 rad18 strain (AID 175); details: S. cerevisiae mlh1 rad18 strain growth inhibition; at 50.0 µM; active compounds read high
# In short: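 Steps: expose repair-defective yeast to compound; measure growth; express inhibition against vehicle-treated controls.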
SMILES,growth inhibition [1],growth inhibition [2],growth inhibition [3],growth inhibition [4],growth inhibition [5],growth inhibition [6]
CC1=CC2C(c3ccccc3)Nc3ccccc3N2C1=O (stereo unspecified),32.6%,8.4%,10.2%,8.45%,-8.65%,-6.45%
Cn1nc2ccc([N+](=O)[O-])cc2[n+]1[O-],28.4%,-2.45%,-2.8%,-19.4%,0.05%,-17.2%
CCCCC(CC)COC(=O)Cc1ccccc1 (stereo unspecified),17.3%,17.1%,15.8%,-5.85%,40.1%,34.7%
CC(=O)Nc1ccc(/C=C2\N=C(c3ccccc3)OC2=O)cc1,15.9%,-1.75%,11.8%,-49%,-10.9%,10.3%
CN(C)NC(=O)Nc1ccc2ccccc2c1,-39.4%,-30.7%,-8.55%,-41%,-24.2%,-24.4%
O=C(O)CC1CCCc2ccccc2C1CC(=O)O (stereo unspecified),5.25%,-4.3%,10.4%,8.8%,6.85%,7.4%
CCOC(=O)C1CC1C#N (stereo unspecified),3.4%,-11.9%,9%,13.9%,9.95%,7.75%
Cc1ccc(O)c(C)n1,4.2%,14%,0.15%,7%,-0.2%,-2.9%
COC(=O)CC1(O)C=C(C)C(=O)c2ccccc21 (stereo unspecified),4.9%,-5.7%,-19.2%,-19%,25.2%,-11.2%
NC(=O)C1N=NSC1NC(=O)c1ccc([N+](=O)[O-])cc1 (stereo unspecified),1.8%,-5.6%,-8.9%,6.65%,-9.15%,5.45%
Nc1nc(C(=O)O)c([N+](=O)[O-])c(=O)[nH]1,-31.6%,-13.7%,-14.4%,-20.5%,-6.9%,-11.8%
COc1ccc(C2Nc3cc(Cl)ccc3NC3=C2C(=O)CC(C)(C)C3)cc1 (stereo unspecified),52.5%,30.9%,41.2%,28.6%,40.3%,54.3%
C[N+](C)(CCCN1C(=O)c2cccc3c(Br)ccc(c23)C1=O)Cc1ccc(Cl)c(Cl)c1,97.8% (active),98% (active),98.3% (active),95.8% (active),95.7% (active),98% (active)
CCCCCCC(=O)C(=O)O,41.4%,37.8%,35.5%,3.65%,18.9%,59.5%
Cc1cccc(C)c1Nc1n[nH]c(=S)s1,18.3%,33.8%,45.5%,0.8%,44.5%,13.9%
CCCCCCCC(C)(O)C#CC(C)(O)CCCCCCC (stereo unspecified),4.35%,-4.15%,4.85%,-20.6%,5.05%,13.3%
N=c1ccc2nc(N)nn(O)c-2c1,-1.2%,12.1%,2.9%,-3.4%,-37.3%,-44%
N#CC(c1ccc(Cl)cc1)c1ccc(N(CCO)CCO)cc1 (stereo unspecified),9.4%,1.25%,2.75%,5.85%,-12.1%,13.8%
C1CSC[C@H]2COC[C@@H](CSCCS1)S2,-0.5%,4.25%,-2.55%,18.9%,9.05%,-7.9%
C/C(=N\N=C\N(C)S(=O)(=O)c1ccc(C)cc1)c1ccccc1,-10.7%,-2.8%,-6.3%,-6.25%,1.55%,-2.7%
NC(N)=NNC(=S)S,10.9%,-5.15%,23.5%,5.1%,20.3%,12.8%

SMILES,growth inhibition [1],growth inhibition [2],growth inhibition [3],growth inhibition [4],growth inhibition [5],growth inhibition [6]
c1cnc2ncncc2n1,-2.6%,32.4%,-8.55%,28.8%,14.4%,12.5%
CCCC(=O)Nc1cc([N+](=O)[O-])c([N+](=O)[O-])cc1OC,-3.7%,-2.55%,0%,1.65%,13.8%,-3%
CC12CCC3C(CCC4CCCCC43C)C1CC/C2=N\O (stereo unspecified),90.2% (active),45.6%,79.8% (active),39.8%,85.5% (active),96.5% (active)
Cc1ccc([Se](=C(C(=O)c2ccccc2)C(=O)c2ccccc2)c2ccc(C)cc2)cc1,82.4% (active),11.7%,35.7%,9.85%,4.95%,54.6%
COc1ccc(/C=C2\N=C(c3ccccc3)OC2=O)c(Br)c1OC(C)=O,-20.1%,0.7%,-12.7%,-12.3%,-0.8%,14.3%
Cc1ccc2c(c1)[nH]c(=S)n2C=C(C#N)C#N,-23.6%,-42.4%,-1.1%,0.75%,-0.55%,-5.15%
Cc1cc2c(C(C)C)c(O)c(O)c(C=Nc3ccc(N=Nc4ccccc4)cc3)c2c(O)c1-c1c(C)cc2c(C(C)C)c(O)c(O)c(C=Nc3ccc(N=Nc4ccccc4)cc3)c2c1O,-4.7%,0.4%,-6.3%,-21.8%,-3.35%,-4.65%
Cc1ccccc1C(O)(c1nccn1C)c1nccn1C,8.75%,5.5%,19.9%,9.55%,18.2%,37.3%
Nc1ccn(C2OC(COP(=O)(O)O)C(O)C2O)c(=O)n1 (stereo unspecified) (tested in a mixture with another compound),-3.8%,-4.25%,-0.75%,-44.4%,1.15%,14.1%
CN1Cc2cc3c(cc2-c2ccccc21)OCO3,-23.7%,-35.7%,-44.9%,6.4%,-36.5%,-35.6%
CCCCC(NC(=O)C1CCCN1C(=O)OCc1ccccc1)C(=O)OCc1ccccc1 (stereo not drawn) (Cbz-Pro-[Nle]-OBn; configuration not given here),12.4%,12.2%,11.4%,-10.9%,-5.45%,15.9%
CN1CCC(Cl)(C(=O)c2ccccc2)CC1,26.2%,4.35%,25.6%,-9.5%,5%,8.25%
O=C1Nc2ccc(Br)cc2C1(O)Cc1cccc([N+](=O)[O-])c1 (stereo unspecified),7.35%,12.2%,13.5%,3.55%,-12.9%,11.8%
CC1=C[P+](c2ccccc2)(c2ccccc2)C=C(C)O1,8.9%,3.55%,12.6%,0.65%,4.5%,4.25%
Cc1c(C)c2c(c(C)c1Cl)CC2(Cl)Cl,3.6%,4%,-9.15%,-41.8%,-5.55%,-9.5%
CCCCOc1ccccc1C(=O)OC,23.9%,5.55%,21.8%,-0.6%,9.4%,18.5%
CCOC(=O)NC(=O)c1cn(CCCOC(=O)CCCCCCCCCCC(=O)OCCCn2cc(C(=O)NC(=O)OCC)c(=O)n(C)c2=O)c(=O)n(C)c1=O,-22.3%,8.3%,-24.6%,15.3%,-2.35%,-19.4%
N#Cc1ccc(NN=NCCOCCCl)cc1,18.3%,26.6%,17.9%,34.9%,27.1%,23.6%
ClC(Cl)(Cl)C(Cl)(Cl)C(Cl)(Cl)Cl,42.1%,14.8%,16%,-19.4%,6.75%,24.3%
CC(C)(C)CNCCCBr,-19.9%,-4.8%,-9.05%,-13.3%,30.8%,8.15%
